# Compound activity (PubChem BioAssay)
# GRIN3A LBD mod: modulators (binders) of human NR3A ligand-binding domain | Tm shift relative to glycine control, % at 25 µM | AID 1259313 | actives 2.5% (n = 340,000) | NR3A LBD differential scanning fluorimetry, Tm shift; 0% = protein alone, 100% = glycine-bound protein;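 active means melting temperature shift of at least 10% of the positive control shift, at one fixed dose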
# rCAG binder: molecules binding r(CAG) RNA repeats; r(CAG) RNA repeat, TO-PRO-1 dye displacement fluorescence; inhibition, % at 3 µM; actives 1.3% (n = 370,000); AID 651821;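 active means inhibition above the plate cutoff, the mean of all test compounds on that plate plus 3 SD, cut at about 35% in these data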;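 further: 0% = DMSO alone and 100% = 100 µM mitoxantrone as full dye displacement; higher means more dye released from RNA so lower well fluorescence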
# Myeloid diff 2: myeloid differentiation induction; ER-HoxA9 myeloid progenitors, lysozyme-GFP differentiation, flow cytometry; calls only at 10 µM; actives 1% (n = 360,000);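 active means normalized GFP-positive differentiation at or above the plate's own cutoff, the solvent-only control mean plus 3 SD; inconclusive means no clear call, values can overlap the other calls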;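 further: cells exposed to compound for four days before flow analysis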
# MPTP block: blocks calcium-induced mitochondrial swelling. isolated mouse mitochondria, Ca2+ swelling absorbance, 30 min. inhibition, % at 10 µM. actives 1.4% (n = 360,000). AID 602449;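 active means inhibition of 50% or more, scaled per plate between neutral and stimulator controls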;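 further: 0% = DMSO wells given calcium and 100% = 1 mM EGTA wells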
# FAS-TE inh: inhibitors of human fatty acid synthase thioesterase domain | P49327 | recombinant FAS-TE, OMFH fluorogenic substrate, fluorescence endpoint | inhibition, % at 15 µM | actives 0.67% (n = 360,000);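 active means compounds whose normalised, plate-corrected inhibition of enzyme fluorescence in the single-dose primary screen is 50% or more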;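 further: 0% = DMSO with enzyme and 100% = substrate without enzyme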
# FAS-TE inh conf: confirmation of human fatty acid synthase thioesterase inhibitors | shares compounds with FAS-TE inh | recombinant FAS-TE, OMFH fluorogenic substrate, fluorescence | inhibition, % at 15 µM | actives 45% (n = 2,300) | AID 624325;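 active means compounds inhibiting the enzyme by at least 50% at 15 µM in any one of the replicates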;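 further: 0% = enzyme with DMSO only and 100% = wells lacking enzyme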
# * hit, by the source's call; i = inactive; u = inconclusive; x = no result shown. This is a sample that favours compounds with a hit; in the whole collection about 5.7% have one here.
SMILES,GRIN3A LBD mod,rCAG binder,Myeloid diff 2,MPTP block,FAS-TE inh,FAS-TE inh conf
CO[C@@H]1CN(C)C(=O)c2cc(NC(=O)Nc3ccc4c(c3)OCO4)ccc2OC[C@@H](C)N(C)C[C@H]1C,x,5,i,-2,x,x
CCOC1=C2[C@H](c3ccccc3F)N(S(=O)(=O)c3ccc(C)cc3)C[C@H]2n2c(=O)n(-c3ccccc3)c(=O)n2C1,x,5,i,1,75*,8
CCOC(=O)C1=C(O)/C(=C/c2cn(CC(=O)N3CCCC3)c3ccccc23)SC1=Nc1ccccc1,-1,x,i,-1,-8,x
C[C@]12C(=O)N(c3ccc(C(F)(F)F)cc3)C(=O)N1[C@@H]1c3ccccc3OC[C@@H]1[C@H]2c1ccccc1,-1,2,i,2,60*,26
COc1ccc(C(=O)N/C(=C\c2cn(S(=O)(=O)N(C)C)c3ccccc23)C(=O)N2CCOCC2)cc1,-2,-2,i,1,82*,71*
CCc1nc2c(OCc3ccc(C(F)(F)F)cc3)cccn2c1N(C=O)Cc1ccc(OC)cc1,x,3,i,0,57*,52*
Cc1ccc(NC(=O)CN(C)C(=O)c2ccc(Cl)c([N+](=O)[O-])c2)cc1,0,0,i,-1,60*,68*
NC(=O)[C@H]1CC2(CC(c3cccc(NC(=O)CC(c4ccccc4)c4ccccc4)c3)=NO2)CN1C(=O)c1ccccc1C(=O)c1ccccc1 (stereo partly drawn),-11,24,i,-1,75*,11
CC(C)Cn1c(N)c(C(=O)COC(=O)c2cc3ccccc3cc2O)c(=O)n(C)c1=O,2,9,i,0,82*,2
COc1ccccc1N(CC(=O)N/N=C/c1ccc(C(=O)O)cc1)S(=O)(=O)c1ccc(C)cc1,0,28,i,2,2,x
CCc1noc(C)c1C(=O)OC(C)C(=O)Nc1cc([N+](=O)[O-])ccc1OC (stereo not drawn),1,-1,i,0,75*,33
COc1ccc(/C=N/NC(=O)CCN2CCN(c3ccccc3)CC2)c(OC)c1OC,0,-7,i,0,-8,x
COc1ccc(-c2cc([N+](=O)[O-])ccc2OCC(=O)N(C)CC(=O)Nc2ccc(C)cc2)cc1,9,15,x,0,60*,64*
O=C(Nc1cccc(Cl)c1Cl)c1snnc1-c1ccccc1,-19,0,i,4,17,x
Nc1nc2ccc(Cl)cc2cc1C(=O)NCCc1ccc(Cl)cc1Cl,x,5,i,14,x,x
NS(=O)(=O)c1ccc(CNC(=O)c2ccc(Cl)c(S(=O)(=O)NCc3ccccc3)c2)cc1,-4,16,i,-1,-1,x
Cc1ccc(S(=O)(=O)Cn2nnnc2C(C(C)C)N2CCN(c3nc4ccccc4s3)CC2)cc1 (stereo not drawn),-1,3,i,0,60*,41
CCCCCNC(=O)C(C1CC1)n1c(=O)c(-c2ccccc2)nc2ccccc21 (stereo not drawn),x,0,i,-1,x,x
C[C@H](CO)N1C[C@H](C)[C@@H](CN(C)S(=O)(=O)c2ccc(F)cc2)Oc2c(NC(=O)Nc3ccc(C(F)(F)F)cc3)cccc2C1=O,20*,5,i,-2,50*,47
COCCCNC(=S)N1CCN(c2nc(-c3ccccc3)cs2)CC1,-3,-1,i,2,22,x
COc1cc(C(=O)Nc2ccc(N3CCCS3(=O)=O)cc2)c([N+](=O)[O-])cc1OC,2,2,i,0,-2,x
O=c1c2ccccc2nc(SCc2ccc([N+](=O)[O-])cc2)n1CCCO,-30,-1,u,0,68*,50*
O=C(c1noc2c1CCCC2)N1CCC(CO)(Cc2ccccc2Cl)CC1,0,-2,i,-2,2,x
CC(C)C[C@@H](CNCC(=O)[C@H](CC(=O)O)NC(=O)c1[nH]cnc1C(=O)N[C@H](CN)CC(C)C)NC(=O)c1nc[nH]c1C(=O)N[C@@H](C)C(=O)O,3,2,i,4,-8,x
O=C(CCc1ccncc1)NC1CCCc2c1cnn2-c1ccc(F)cc1F (stereo not drawn),-5,-5,i,-1,-5,x
SMILES,GRIN3A LBD mod,rCAG binder,Myeloid diff 2,MPTP block,FAS-TE inh,FAS-TE inh conf
Clc1ccc(-c2csc(N3CCSCC3)n2)cc1,4,2,i,3,38,x
CC(=O)N1c2ccc(S(=O)(=O)NCC3CCC(C(=O)Nc4cc(C)ccn4)CC3)cc2CC1C (stereo not drawn),-4,-7,i,0,-8,x
CCCCN(C=O)c1c(CC)nc2c(OCc3ccc(Cl)cc3Cl)cccn12,x,4,i,1,55*,61*
CCOC1=C2[C@H](c3ccccc3)N(S(=O)(=O)c3ccc(C)cc3)[C@H](C(C)C)[C@H]2n2c(=O)n(-c3ccccc3)c(=O)n2C1,x,11,i,0,60*,18
Cc1ccc(S(=O)(=O)N(C)C)cc1-n1c(SCC(=O)Nc2ccccc2)nc2ccccc2c1=O,0,8,i,1,52*,32
Cc1cc(C)cc(NC(=O)CSc2nnc(CNC(=O)c3ccco3)n2C)c1,3,1,i,-2,-8,x
CCOc1ccccc1N(CC(=O)NC1CCCCC1)C(=O)c1nsc(Cl)c1Cl,-20,-11,i,6,50*,18
COc1cccc(-n2c(CN3CCN(c4ccccn4)CC3)nc3ccc([N+](=O)[O-])cc3c2=O)c1,-1,15,i,1,81*,81*
Cc1ccc(S(=O)(=O)c2nnn3c2nc(NCCCN2CCCC2=O)c2ccccc23)cc1C,-7,4,i,0,71*,69*
O=C(c1ccc(Cl)cc1)[C@@H]1[C@@H]2C(=O)N(c3cccc4ccccc34)C(=O)[C@@H]2C2c3ccccc3C=NN21 (stereo partly drawn),-1,10,i,0,85*,40
CCN(CC)C(=S)Nc1ccc(OC(F)F)cc1,-5,2,i,1,-4,x
CN1CCC(NC(=O)Nc2cccc(C(F)(F)F)c2)CC1,0,1,i,3,-10,x
COc1cccc(-n2c(CN3CCN(c4cccc(C)c4)C(C)C3)nc3ccc([N+](=O)[O-])cc3c2=O)c1 (stereo not drawn),-2,4,i,3,80*,20
CC1(NC(=O)NCCCCCCNC(=O)NC2(C)CCS(=O)(=O)C2)CCS(=O)(=O)C1 (stereo not drawn),0,-1,i,1,-3,x
COc1ccc(C(Nc2ccccn2)c2c(NC(=O)c3ccco3)sc(C)c2C)cc1 (stereo not drawn),-2,8,i,5,32,x
